Assay [1] is described as follows: inhibitors of TNFa-induced NFkB p65 translocation, primary screen, imaging, HUVEC, MLSMR starter and 10KST1 sets (AID 438).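 Further: compound added about 3h40 before a 20 min TNFalpha stimulation.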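 On inhibition: signal is the nuclear over cytoplasmic p65 intensity ratio per well.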 The following applies: HUVEC TNFa-induced p65 nuclear translocation; cell count: measured here: nuclei count (cytotoxicity indicator), at 2.08 µM; inhibition: at 2 µM, stronger effect = higher value, 0% TNFa-plus-vehicle, 100% no-TNFa wells.
Assay [2] can be described thus: inhibitors of mutant huntingtin aggregation, primary screen, imaging, exon1htt(103Q)mCFP cells, high-content imaging (AID 483;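 active means visual image review flags a hit and inhibition of aggregation exceeds 20%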;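 further: compound exposure lasted 3 days before fixation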;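 on nuclei count: percent of the per-plate median nuclei count of sample wells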). The following applies: exon1htt(103Q)mCFP cell line, aggregate imaging, at 2 µM; inhibition of aggregation: stronger effect = higher value; nuclei count: measured here: cell count, toxicity.
Assay [3] can be described thus: inhibitors of E-selectin induction by TNFa, primary screen, imaging, HUVEC, immunofluorescence, MLSMR starter and 10KST1 sets (AID 487;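 active means visually confirmed hit in the image check and inhibition above 20%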;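 on inhibition: signal is fraction of cell area covered by stained E-selectin grains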;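 on nuclei count: 100% = median nuclei count of all wells on the same plate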). Particulars: HUVEC TNFalpha-induced E-selectin immunofluorescence imaging, at 2 µM; inhibition: stronger effect = higher value; nuclei count: measured here: cell number, toxicity.
Assay [4] concerns the target Voltage-gated potassium channel subunit beta-2 (Rattus norvegicus) (UniProt P62483). Put plainly: KvBeta enzyme negative modulators, primary screen, biochemical, NADPH fluorescence (AID 622;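 active means fluorescence slope higher than the sample average by over 3 SD, cut at about -0.22 in these data, passing the limit was not always enough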;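 further: slope of raw intensity against log time taken from 70 to 1610 s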). The following applies: recombinant KvBeta, 4-cyanobenzaldehyde reduction, at 10 µM, stronger effect = higher value.
Assay [5] shares this target. Put plainly: KvBeta positive modulators, primary screen, biochemical, NADPH fluorescence (AID 623;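 active means NADPH fluorescence slope more negative than the mean of all samples by about 3 SD, 99.7% confidence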;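 further: fluorescence intensity change per second fitted from 20 to 320 s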). The following applies: Recombinant KvBeta, NADPH fluorescence decrease slope, 10 min; at 10 µM; stronger effect = lower value.
Assay [6] has as its target Alpha-2C adrenergic receptor (Homo sapiens) (UniProt P18825). Put plainly: modulators of alpha2C/GIRK thallium flux, primary screen, cell-based, HEK293 alpha2C/GIRK1/2 (AID 624;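 active means fluorescence slope after compound addition differing from the mean of all screened samples at 99.7% confidence, in either direction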;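 further: slope of fluorescence ratio to pre-addition baseline per second over 15 to 24 s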). Particulars: thallium flux BTC fluorescence, at 10 µM, actives lie on both sides.
Assay [7] in a line: inhibitors of Sendai virus-induced IRF3 signaling, primary screen, TLR/RLR signaling modifier project, cell-based, Sendai virus stimulus, luciferase, 10K MLSCN set (AID 602276;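 active means inhibition at or above 50% at 10 µM; inactive means inhibition below 50%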;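 further: firefly luciferase from ISG56 promoter only with Renilla not read in this screen; 0% = Sendai virus plus DMSO and 100% = medium plus DMSO without virus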). The following applies: HEK293 RL24 IRF3 luciferase reporter, at 10 µM, stronger effect = higher value. (Reporter assays use an easily measured gene product as a stand-in for the process of interest.)
The nature of assay [8]: inhibitors of poly I:C-induced TLR3 signaling, primary screen, cell-based, poly I:C stimulus, luciferase, 10K MLSCN set (AID 602277;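 active means inhibition of the reporter signal at or above 50%; inactive means inhibition below 50%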). The following applies: HEK293-TLR3 RL24 IRF3 luciferase reporter, at 10 µM, stronger effect = higher value.

From PubChem BioAssay come the findings set out here.

Molecules are shown by their SMILES. Calls of active or inactive are those of the source.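 How the source made its calls, unless noted: active means inhibition above 20% together with a positive visual image hit; inconclusive means visual image hit but inhibition not above 20%; inactive means no visual image hit.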

Chain of Alpha-2C adrenergic receptor (Homo sapiens) (P18825 whole entry, looked up): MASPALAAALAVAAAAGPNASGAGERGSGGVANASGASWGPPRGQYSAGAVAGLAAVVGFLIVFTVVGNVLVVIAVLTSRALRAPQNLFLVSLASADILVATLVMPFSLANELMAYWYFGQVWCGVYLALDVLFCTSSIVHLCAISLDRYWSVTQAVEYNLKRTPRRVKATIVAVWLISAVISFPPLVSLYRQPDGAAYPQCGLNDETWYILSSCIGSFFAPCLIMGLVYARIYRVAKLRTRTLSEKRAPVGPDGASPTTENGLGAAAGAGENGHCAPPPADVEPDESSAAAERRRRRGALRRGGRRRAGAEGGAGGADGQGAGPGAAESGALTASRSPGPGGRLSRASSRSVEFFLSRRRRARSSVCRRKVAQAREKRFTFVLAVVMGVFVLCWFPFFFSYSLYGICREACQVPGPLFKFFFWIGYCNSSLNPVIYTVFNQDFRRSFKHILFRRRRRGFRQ
Chain of Voltage-gated potassium channel subunit beta-2 (Rattus norvegicus) (P62483 whole entry, looked up): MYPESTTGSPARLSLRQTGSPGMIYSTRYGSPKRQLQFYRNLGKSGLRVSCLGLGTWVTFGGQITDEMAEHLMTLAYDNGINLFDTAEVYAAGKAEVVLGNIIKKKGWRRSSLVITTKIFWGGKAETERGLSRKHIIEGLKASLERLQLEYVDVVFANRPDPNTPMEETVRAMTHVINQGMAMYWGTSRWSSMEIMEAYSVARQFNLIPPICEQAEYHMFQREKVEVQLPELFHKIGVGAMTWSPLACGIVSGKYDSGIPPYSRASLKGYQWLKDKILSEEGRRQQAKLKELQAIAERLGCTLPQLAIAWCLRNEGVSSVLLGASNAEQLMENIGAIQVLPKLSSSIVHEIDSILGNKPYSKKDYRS

Turning to `CCn1c(SCC(=O)N2c3ccccc3CCc3ccccc32)nc2c1c(=O)n(C)c(=O)n2C`, the cell count in assay [1] came out at 706. In addition, the inhibition was -3.2% (inactive) in assay [1], -2.5% (inactive) in assay [3], 5.5% (inactive) in assay [7] and 16.2% (inactive) in assay [8]. The inhibition of aggregation in assay [2] is 25.6% (inactive). Further, the nuclei count worked out at 80.2% in assay [2] and 131% in assay [3]. Also, the fluorescence slope in assay [4] is -0.516 (inactive). In assay [5], the NADPH fluorescence slope is -8.1e-05 (inactive). The slope in assay [6] was 0.0052 (inactive).

For `Cc1ccccc1OCc1nc2ccccc2c(=O)n1/N=C/c1ccco1`, the cell count in assay [1] came out at 373. In addition, the inhibition in assay [1] was -13.1% (inactive); in assay [3], -47.5% (inactive); in assay [7], -5.07% (inactive); in assay [8], -33% (inactive). In addition, in assay [2], the inhibition of aggregation was 4% (inactive). For the same molecule, the nuclei count in assay [2] turned out to be 57.5%; in assay [3], 85.3%. In assay [4], the fluorescence slope is -0.46 (inactive). The NADPH fluorescence slope in assay [5] is -4.6e-05 (inactive). Moreover, the slope in assay [6] was 0.00374 (inactive).

Take `C=Cn1c(N2CCOCC2)nc2c1c(=O)[nH]c(=O)n2C`: the cell count in assay [1] was 719. For the same molecule, the inhibition in assay [1] was 0.9% (inactive); in assay [3] it was 21.8% (inactive); in assay [7], 20% (inactive); in assay [8], 20.4% (inactive). Moreover, the inhibition of aggregation in assay [2] was -2.7% (inactive). The figures for the nuclei count in assay [2] and in assay [3] were 62.9% and 115%, respectively. In assay [4], the fluorescence slope is -0.412 (inactive). Besides, the NADPH fluorescence slope in assay [5] was -2.2e-05 (inactive). Further, the slope in assay [6] is 0.00579 (inactive).

For `O=C1OC(N2CCN(c3ccccn3)CC2)c2ccccc21` (centres undefined), the cell count in assay [1] was 697. The inhibition in assay [1] is 9.1% (inactive); in assay [3] it was 34.3% (inactive); in assay [7], 19.9% (inactive); in assay [8], 12% (inactive). In assay [2], the inhibition of aggregation is -14.4% (inactive). Also, the nuclei count in assay [2] was 104%; in assay [3], 88.3%. For the same molecule, the fluorescence slope in assay [4] is -0.633 (inactive). The NADPH fluorescence slope in assay [5] was -3.6e-05 (inactive). The slope in assay [6] is 0.00362 (inactive).

Take `CCOc1ccc(NC(=O)CN2CCN(CC(=O)c3ccc(OCC)cc3)CC2)cc1`: the cell count in assay [1] turned out to be 418. Moreover, the inhibition in assay [1] was 2.1% (inactive); in assay [3], -73% (inactive); in assay [7] it was 10.7% (inactive); in assay [8], 24.5% (inactive). Also, the inhibition of aggregation in assay [2] is -16% (inactive). The nuclei count is 110% in assay [2] and 112% in assay [3]. In addition, the fluorescence slope in assay [4] was -0.397 (inactive). The NADPH fluorescence slope in assay [5] is -5.5e-05 (inactive). Moreover, the slope in assay [6] was 0.00276 (inactive).

`CCOC(=O)C1CCN(C(=O)CN(Cc2ccccc2)S(C)(=O)=O)CC1`: in assay [1], the cell count is 370. Moreover, the inhibition was 2.3% (inactive) in assay [1], -78.2% (inactive) in assay [3], 10% (inactive) in assay [7] and 7.77% (inactive) in assay [8]. Besides, the inhibition of aggregation in assay [2] was -32.7% (inactive). Moreover, the figures for the nuclei count in assay [2] and in assay [3] were 102% and 115%, respectively. In addition, the fluorescence slope in assay [4] was -0.422 (inactive). Also, in assay [5], the NADPH fluorescence slope was -5.7e-05 (inactive). For the same molecule, the slope in assay [6] is 0.00496 (inactive).

Turning to `COc1ccc(CNC(=O)CCc2nc(-c3ccccc3F)no2)c(OC)c1`, in assay [1], the cell count was 354. For the same molecule, the inhibition in assay [1] is 1.7% (inactive); in assay [3] it was 37.2% (inactive); in assay [7] it was 8.05% (inactive); in assay [8], 0.538% (inactive). The inhibition of aggregation in assay [2] is 19.9% (inactive). In addition, the nuclei count worked out at 98% in assay [2] and 86.3% in assay [3]. The fluorescence slope in assay [4] was -0.378 (inactive). Besides, the NADPH fluorescence slope in assay [5] is -2e-05 (inactive). Besides, the slope in assay [6] is 0.00384 (inactive).

Regarding `Cc1nc2oc3c(NCc4ccccn4)ncnc3c2c2c1COC(C)(C)C2`, the cell count in assay [1] worked out at 366. For the same molecule, the inhibition in assay [1] is -2.9% (inactive); in assay [3], -75.4% (inactive); in assay [7], 9.92% (inactive); in assay [8], 12.7% (inactive). The inhibition of aggregation in assay [2] was 2.7% (inactive). For the same molecule, the nuclei count came to 78.1% in assay [2] and 117% in assay [3]. In assay [4], the fluorescence slope was -0.431 (inactive). Further, the NADPH fluorescence slope in assay [5] was -4.2e-06 (inactive). Also, the slope in assay [6] was 0.00661 (inactive).

For `CCCn1c(SCC(=O)N2CCc3ccccc3C2)nc2c1c(=O)n(C)c(=O)n2C`, the cell count in assay [1] is 430. The inhibition in assay [1] was -9.2% (inactive); in assay [3], -47.7% (inactive); in assay [7], 2.01% (inactive); in assay [8], -39% (inactive). The inhibition of aggregation in assay [2] is -13.1% (inactive). Moreover, the nuclei count turned out to be 115% in assay [2] and 117% in assay [3]. Besides, the fluorescence slope in assay [4] is -0.303 (inactive). For the same molecule, the NADPH fluorescence slope in assay [5] was 8.7e-06 (inactive). In assay [6], the slope is 0.00547 (inactive).

Turning to `COc1ccc(Cc2nc(-c3ccc(Br)cc3)no2)cc1`, the cell count in assay [1] worked out at 366. For the same molecule, the inhibition in assay [1] was 6% (inactive); in assay [3], -17.5% (inactive); in assay [7], -28.1% (inactive); in assay [8], -62.7% (inactive). Besides, the inhibition of aggregation in assay [2] is -7% (inactive). Moreover, the nuclei count was 105% in assay [2] and 107% in assay [3]. Also, the fluorescence slope in assay [4] was -0.28 (inactive). In assay [5], the NADPH fluorescence slope is 2e-05 (inactive). Further, in assay [6], the slope is 0.00781 (inactive).

Regarding `CCn1cc(SCC(=O)NCC2CCCO2)c2ccccc21` (centres undefined), in assay [1], the cell count worked out at 692. Besides, the inhibition in assay [1] was -20.6% (inactive); in assay [3] it was -8.7% (inactive); in assay [7] it was 3.88% (inactive); in assay [8], 15.1% (inactive). The inhibition of aggregation in assay [2] was 8.9% (inactive). Besides, the results for the nuclei count in assay [2] and in assay [3] were 112% and 102%, respectively. For the same molecule, the fluorescence slope in assay [4] is -0.4 (inactive). Moreover, the NADPH fluorescence slope in assay [5] is -4.5e-05 (inactive). Also, the slope in assay [6] was 0.00573 (inactive).

For the molecule `CCN(CC)C(=O)COc1ccc2oc(C)c(C(=O)OC(C)C)c2c1`, in assay [1], the cell count was 455. Moreover, the inhibition in assay [1] was 12.5% (inactive); in assay [3], -25.5% (inactive); in assay [7], 2.59% (inactive); in assay [8] it was 17.4% (inactive). Moreover, the inhibition of aggregation in assay [2] is -21.2% (inactive). Also, the nuclei count is 108% in assay [2] and 126% in assay [3]. Also, the fluorescence slope in assay [4] was -0.42 (inactive). Moreover, the NADPH fluorescence slope in assay [5] is 3.2e-05 (inactive). Moreover, the slope in assay [6] was 0.00275 (inactive).

As for `O=C(CSc1nnc(Cn2c(=O)sc3ccccc32)n1-c1ccccc1)Nc1nccs1`, the cell count in assay [1] was found to be 645. In addition, the inhibition was 1.8% (inactive) in assay [1], -7.4% (inactive) in assay [3], 2.86% (inactive) in assay [7] and 16.4% (inactive) in assay [8]. Moreover, the inhibition of aggregation in assay [2] is 9.1% (inactive). The figures for the nuclei count in assay [2] and in assay [3] were 110% and 104%, respectively. Further, the fluorescence slope in assay [4] is -0.58 (inactive). The NADPH fluorescence slope in assay [5] was -2.9e-05 (inactive). Moreover, the slope in assay [6] is 0.00712 (inactive).

For the molecule `Cc1ccc(S(=O)(=O)C2(C(=O)N3CCCCCC3)CC2)cc1`, the cell count in assay [1] was determined as 439. Further, the inhibition in assay [1] was -0.7% (inactive); in assay [3] it was -46.5% (inactive); in assay [7] it was 8.56% (inactive); in assay [8], 1.57% (inactive). Besides, the inhibition of aggregation in assay [2] is -0.7% (inactive). The values for the nuclei count in assay [2] and in assay [3] were 102% and 122%, respectively. Besides, the fluorescence slope in assay [4] is -0.611 (inactive). In addition, the NADPH fluorescence slope in assay [5] is 4.7e-05 (inactive). Moreover, the slope in assay [6] is 0.00663 (inactive).

By inhibition is commonly meant the relative decrease from the control value, in per cent.
